In PubChem BioAssay (NCATS):
Records with an inconclusive call do not appear. Activity calls are given as the source filed them. Unless noted, calls follow the shape of the dose curve; as a rule, active = well fitted curve in the direction sought with a large enough effect; inconclusive = small, poorly fitted or top-dose-only effect, or another doubt; inactive = no such curve, though single readings can be large; an effect the other way counts as inactive or inconclusive.

Experiments:
[1] = Validation of Assay for Modulators of Lamin A Splicing (AID 1459; active = well fitted curve in the direction sought with a large enough effect in the signal ratio; the % refers to the signal ratio;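 also: cells exposed to compound for two days before reading; 0% is about no effect; ratio rise marks activators and ratio drop marks inhibitors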)
Procedure, shortened: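 S3 HeLa stably expressing lamin A-EGFP splicing minigene and DsRed2, 600 cells/well in Opti-MEM with 2% FBS, treated 48 h at 37C; laser-scanning cytometry gives GFP/RFP total intensity ratio; ancitabine positive control, 0.5% DMSO vehicle.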

[2] = biological target: DNA repair nuclease/redox regulator APEX1 (Homo sapiens) (UniProt P27695); assay: qHTS Validation Assay for Inhibitors of the Human Apurinic/apyrimidinic Endonuclease 1 (APE1) (AID 1705;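 also: TAMRA fluorescence gain over two minutes as APE1 cuts a quenched THF abasic duplex; % is scaled to controls: 0 for no effect and ±100 for the full control effect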)
Procedure, shortened: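 Fluorogenic double-stranded THF abasic-site substrate (5'-TAMRA/3'-BHQ-2), 50 nM final. Enzyme preincubated with compound 15 min at room temperature, then substrate added. Kinetic fluorescence (ex 525/em 598 nm) read three times at 60 s intervals; activity taken as third-minus-first read difference.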

[3] = Counterscreen for APE1 Inhibitors: Fluorescent Dye Displacement Validation Assay (AID 1707);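 also: plate controls were ThO with dsDNA and no compound for no effect and ThO without dsDNA for full effect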
Procedure, shortened: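 Compounds are scored by their ability to displace Thiazole Orange (250 nM) from a 50 nM TAMRA-tagged duplex bearing a tetrahydrofuran abasic site. Buffer is 50 mM Tris-HCl pH7.5, 50mM NaCl, 2 mM MgCl2, 0.01% Tween-20.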

[4] = biological target: Endonuclease 4 (Escherichia coli (strain K12)) (UniProt P0A6C1); assay: Counterscreen for APE1 Inhibitors: qHTS Validation Assay for Inhibitors of Endonuclease IV (AID 1708); also: % is scaled to controls: 0 for no effect and ±100 for the full control effect
Procedure, shortened: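 Concentration-response counterscreen run identically to the APE1 assay: 15 min room-temperature preincubation of 2 nM enzyme with compound, reaction started with 50 nM quenched abasic DNA, progress taken from kinetic fluorescence.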

[5] = qHTS for differential inhibitors of proliferation of Plasmodium falciparum line 3D7 (AID 1876);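 also: parasite growth measured after three days of culture; 0% = vehicle wells and -100% = reference inhibitor wells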
[6] = qHTS for differential inhibitors of proliferation of Plasmodium falciparum line D10 (AID 1877);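 also: parasites grown with compound for 72 h before DNA staining; plate controls were vehicle wells for no effect and reference inhibitor wells for full effect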
[7] = qHTS for differential inhibitors of proliferation of Plasmodium falciparum line Dd2 (AID 1882); conditions: Potency: Plasmodium falciparum Dd2 proliferation inhibition;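 also: plate controls were DMSO vehicle for no effect and 0.29 µM artemisinin for full effect; nearly all actives have a fitted effect of over 65% in size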
Procedure, shortened: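 Dd2-infected erythrocytes (0.3% parasitemia, 2.5% hematocrit final) incubated with compound 72 h at 37 C, 5% CO2; lysed with saponin/Triton buffer containing SYBR Green I, incubated overnight in the dark, then read by fluorescence (485/535 nm). Normalized to 0.29 uM artemisinin and DMSO.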

[8] = qHTS for differential inhibitors of proliferation of Plasmodium falciparum line HB3 (AID 1886); conditions: Potency: Plasmodium falciparum HB3 proliferation inhibition;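 also: parasites grown with compound for 72 h before SYBR Green readout; plate controls were vehicle for no effect and reference inhibitor for full effect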
[9] = biological target: Ferritin light chain (Equus caballus) (UniProt P02791); assay: qHTS Validation Assay for Identification of Novel General Anesthetics (AID 2323); also: % is scaled to controls: 0 for no effect and ±100 for the full control effect
Procedure, shortened: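 Horse-spleen apoferritin (10 uM) in PBS with 50% saturated 1-aminoanthracene; compounds pin-transferred, 10 min at room temperature. Fluorescence read at 380/535 nm, normalized to free 1-AMA and 1-AMA/apoferritin values; four-parameter Hill fit.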

[10] = Validation screen for small molecules that induce DNA re-replication in MCF 10A normal breast cells (AID 463097); also: 0% is about no effect; nearly all actives have a fitted effect of over 60% in size
Procedure, shortened: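 MCF 10A cells exposed to compound 48 hr at 37 C, 5% CO2, then Hoechst-stained 40 min. Laser-scanning imaging of nuclear DNA content (405 nm ex, 500-530 nm em); re-replication scored as rise in nuclei with elevated fluorescence intensity.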

[11] = Quantitative high throughput screen for delayed death inhibitors of the malarial parasite plastid, 96 hour incubation (AID 488745); also: % is scaled to controls: 0 for no effect and ±100 for the full control effect; nearly all actives have a fitted effect of over 70% in size
Procedure, shortened: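 Luciferase-expressing P. falciparum in erythrocytes (2% hematocrit, 0.1% parasitemia) incubated with compound for 96 h at 37 C, 5% CO2, in RPMI 1640 with 0.5% Albumax. Growth inhibition read as decreased luminescence.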

[12] = Quantitative high throughput screen for delayed death inhibitors of the malarial parasite plastid, 48 hour incubation (AID 488752); also: % is scaled to controls: 0 for no effect and ±100 for the full control effect; nearly all actives have a fitted effect of over 65% in size
Procedure, shortened: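 Erythrocytes infected with firefly luciferase-expressing P. falciparum (2% hematocrit, 0.1% parasitemia) cultured with compound for 48 h at 37 C, 5% CO2, in RPMI 1640/0.5% Albumax. Growth inhibition read as loss of luminescence.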

[13] = biological target: M-phase phosphoprotein 8 (Homo sapiens) (UniProt Q99549); assay: qHTS Validation Assay for Inhibitors for MPP8 Chromodomain Interactions with Methylated Histone Tails (AID 488949); also: top concentration of the series differs between compounds; % is scaled to controls: 0 for no effect and ±100 for the full control effect; nearly all actives have a fitted effect of over 55% in size
Procedure, shortened: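 MPP8 (50 nM) was pre-bound to 50 nM biotinylated H3(1-18)K9me3 peptide in PBS pH 7.4 with 0.01% Tween-20. Compounds were then added for 30 min at room temperature, and complex disruption was read by AlphaScreen with streptavidin donor and nickel-chelate acceptor beads.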

[14] = biological target: Transient receptor potential cation channel subfamily V member 1 (Homo sapiens) (UniProt Q8NER1); assay: HTS Assay for Compounds that Act as Enhancers of the Vanilloid Receptor 1 (AID 488979); also: 0% is about no effect
Procedure, shortened: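 TRPV1-expressing cells loaded with Fluo-8 calcium dye; compounds added and calcium influx read kinetically for 3 min (agonist phase), then capsaicin at EC20 added and read 2 min more for enhancement. Fluorescence ex 480/em 520 nm.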

[15] = biological target: Thyrotropin receptor (Homo sapiens) (UniProt P16473); assay: qHTS Assay for Antagonists of the Thyroid Stimulating Hormone Receptor (AID 488980); also: 0% is about no effect
Procedure, shortened: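 TSHR-transfected HEK293 cells (2000/well) in HEPES-buffered HBSS with 70 uM RO 20-1724 were stimulated with 4 nM TSH (EC80, final) in the presence of compound. cAMP was measured by HTRF competition after lysis and 30 min at RT.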

[16] = biological target: Thyrotropin-releasing hormone receptor (Homo sapiens) (UniProt P34981); assay: qHTS for Small Molecule Agonists and Allosteric Enhancers of Human TRH Receptor: Validation Screen for Agonists (AID 493127;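 active = calcium activation more than 3 SD above the typical response in the agonist read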; also: 0% is about no effect); conditions: TRH receptor agonist cell assay; at 2 µM; stronger effect = higher value
Procedure, shortened: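 TRHR cells loaded with fluo-8 calcium dye; FDSS kinetic fluorescence (Ex 480/Em 530) read at 1 s/cycle after 23 nL compound addition. Agonist-mode calcium response recorded before the 10 nM TRH (EC20) addition.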

[17] = biological target: Galactokinase (Homo sapiens) (UniProt P51570); assay: qHTS Validation Assay for Inhibitors of Human Galactokinase (GALK) (AID 493189); also: 0% is about no effect
Procedure, shortened: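 GALK (5 nM) with 35 uM ATP and 100 uM galactose in HEPES pH 8.0 with MgCl2, NaCl, DTT and BSA. Reaction ran 1 h at room temperature. Residual ATP read by Kinase-Glo Plus luminescence.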

[18] = Validation screen for small molecules that induce DNA re-replication in SW480 colon adenocarcinoma cells (AID 504364); also: 0% is about no effect
Procedure, shortened: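 SW480 cells (250/well) exposed 48 h at 37 C, 5% CO2, then Hoechst-stained 40 min. Nuclear DNA content imaged by fluorescence scanning (405 nm excitation, 500-530 nm emission); re-replication scored as increased nuclei with elevated intensity.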

[19] = biological target: Voltage-gated inwardly rectifying potassium channel KCNH2 (Homo sapiens) (UniProt Q12809); assay: qHTS Assay for Small Molecule Inhibitors of the Human hERG Channel Activity (AID 588834);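 also: top concentration of the series differs between compounds; % is scaled to controls: 0 for no effect and ±100 for the full control effect; lower thallium flux fluorescence means stronger hERG block; nearly all actives have a fitted effect of over 50% in size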
Procedure, shortened: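 U2OS cells BacMam-transduced with hERG, 2000 cells/well, compound ~10 min at 37 °C before stimulation buffer. FluxOR thallium flux fluorescence read kinetically on FDSS; decrease indicates block; AC50 from Hill fits.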

[20] = qHTS Assay for Lipid Storage Modulators (AID 1519; calls by dose curve; as to activity change, negative = inhibition: % is scaled to controls: 0 for no effect and ±100 for the full control effect); conditions: Drosophila S3 cells, BODIPY lipid droplet/cell ratio, laser cytometry, cells loaded with oleic acid; for activity change, negative = inhibition: at 57.5 µM (top of the series)
Procedure, shortened: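 Cells seeded at 5,000 per well were treated with compounds over a concentration series and loaded with oleic acid (400 uM, as added). Lipid droplet fluorescence (488 nm excitation, 500-530 nm channel) was read by laser-scanning cytometry and normalized to 20 uM Triacsin C.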

[21] = measured here: cell count channel max response
[22] = measured here: lipid channel max response

Chain of Thyrotropin-releasing hormone receptor (Homo sapiens) (P34981 whole entry, looked up): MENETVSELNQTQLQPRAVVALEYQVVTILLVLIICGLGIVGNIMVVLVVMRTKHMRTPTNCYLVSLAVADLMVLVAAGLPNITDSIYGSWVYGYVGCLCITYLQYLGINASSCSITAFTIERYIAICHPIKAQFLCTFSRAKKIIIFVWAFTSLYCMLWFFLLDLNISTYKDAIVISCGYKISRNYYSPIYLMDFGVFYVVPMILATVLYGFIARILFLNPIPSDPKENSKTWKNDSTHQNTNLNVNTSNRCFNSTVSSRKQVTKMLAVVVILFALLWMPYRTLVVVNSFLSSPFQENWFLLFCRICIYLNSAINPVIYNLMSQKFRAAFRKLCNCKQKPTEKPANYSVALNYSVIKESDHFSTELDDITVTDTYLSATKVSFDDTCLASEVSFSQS
Chain of Galactokinase (Homo sapiens) (P51570 whole entry, looked up): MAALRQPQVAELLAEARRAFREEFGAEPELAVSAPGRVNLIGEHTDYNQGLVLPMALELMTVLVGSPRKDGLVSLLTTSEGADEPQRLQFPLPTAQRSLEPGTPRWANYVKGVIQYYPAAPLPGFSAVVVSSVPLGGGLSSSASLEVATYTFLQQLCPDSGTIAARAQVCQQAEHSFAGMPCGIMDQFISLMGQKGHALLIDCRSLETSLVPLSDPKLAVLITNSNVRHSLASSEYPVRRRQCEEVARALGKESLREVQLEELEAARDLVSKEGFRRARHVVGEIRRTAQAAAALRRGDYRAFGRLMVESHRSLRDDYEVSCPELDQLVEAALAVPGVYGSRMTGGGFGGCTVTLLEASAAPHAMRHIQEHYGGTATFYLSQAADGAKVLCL
Chain of Voltage-gated inwardly rectifying potassium channel KCNH2 (Homo sapiens) (Q12809 whole entry, looked up): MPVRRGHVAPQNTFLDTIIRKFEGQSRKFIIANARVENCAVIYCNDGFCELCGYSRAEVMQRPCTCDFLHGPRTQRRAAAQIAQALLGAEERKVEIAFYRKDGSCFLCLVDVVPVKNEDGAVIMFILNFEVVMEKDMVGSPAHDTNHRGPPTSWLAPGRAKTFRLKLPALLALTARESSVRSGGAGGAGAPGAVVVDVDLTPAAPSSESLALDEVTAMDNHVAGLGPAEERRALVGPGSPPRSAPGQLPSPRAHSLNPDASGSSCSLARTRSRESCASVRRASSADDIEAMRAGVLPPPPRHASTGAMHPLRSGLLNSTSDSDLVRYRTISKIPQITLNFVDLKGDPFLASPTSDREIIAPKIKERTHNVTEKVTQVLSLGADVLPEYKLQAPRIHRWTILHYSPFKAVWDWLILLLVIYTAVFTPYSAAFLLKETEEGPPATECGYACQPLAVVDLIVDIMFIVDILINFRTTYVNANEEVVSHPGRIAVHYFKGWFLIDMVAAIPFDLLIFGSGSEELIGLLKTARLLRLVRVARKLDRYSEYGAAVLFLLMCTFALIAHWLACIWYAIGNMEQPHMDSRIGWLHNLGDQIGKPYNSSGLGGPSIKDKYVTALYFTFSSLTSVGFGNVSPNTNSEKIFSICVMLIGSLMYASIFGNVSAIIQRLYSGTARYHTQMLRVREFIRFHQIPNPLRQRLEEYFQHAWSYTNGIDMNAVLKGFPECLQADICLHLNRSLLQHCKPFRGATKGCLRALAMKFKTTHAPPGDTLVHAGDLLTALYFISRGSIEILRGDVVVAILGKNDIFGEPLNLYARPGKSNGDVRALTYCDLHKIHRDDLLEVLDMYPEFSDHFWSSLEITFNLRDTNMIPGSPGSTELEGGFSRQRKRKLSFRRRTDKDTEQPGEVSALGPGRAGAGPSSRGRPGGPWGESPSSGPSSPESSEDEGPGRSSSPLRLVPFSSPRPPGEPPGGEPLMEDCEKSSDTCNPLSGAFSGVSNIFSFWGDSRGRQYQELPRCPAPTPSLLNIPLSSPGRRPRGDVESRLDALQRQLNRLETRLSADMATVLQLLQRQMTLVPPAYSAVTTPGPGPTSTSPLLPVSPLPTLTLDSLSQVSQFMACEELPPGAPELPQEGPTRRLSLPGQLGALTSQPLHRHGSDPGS
Chain of Thyrotropin receptor (Homo sapiens) (P16473 whole entry, looked up): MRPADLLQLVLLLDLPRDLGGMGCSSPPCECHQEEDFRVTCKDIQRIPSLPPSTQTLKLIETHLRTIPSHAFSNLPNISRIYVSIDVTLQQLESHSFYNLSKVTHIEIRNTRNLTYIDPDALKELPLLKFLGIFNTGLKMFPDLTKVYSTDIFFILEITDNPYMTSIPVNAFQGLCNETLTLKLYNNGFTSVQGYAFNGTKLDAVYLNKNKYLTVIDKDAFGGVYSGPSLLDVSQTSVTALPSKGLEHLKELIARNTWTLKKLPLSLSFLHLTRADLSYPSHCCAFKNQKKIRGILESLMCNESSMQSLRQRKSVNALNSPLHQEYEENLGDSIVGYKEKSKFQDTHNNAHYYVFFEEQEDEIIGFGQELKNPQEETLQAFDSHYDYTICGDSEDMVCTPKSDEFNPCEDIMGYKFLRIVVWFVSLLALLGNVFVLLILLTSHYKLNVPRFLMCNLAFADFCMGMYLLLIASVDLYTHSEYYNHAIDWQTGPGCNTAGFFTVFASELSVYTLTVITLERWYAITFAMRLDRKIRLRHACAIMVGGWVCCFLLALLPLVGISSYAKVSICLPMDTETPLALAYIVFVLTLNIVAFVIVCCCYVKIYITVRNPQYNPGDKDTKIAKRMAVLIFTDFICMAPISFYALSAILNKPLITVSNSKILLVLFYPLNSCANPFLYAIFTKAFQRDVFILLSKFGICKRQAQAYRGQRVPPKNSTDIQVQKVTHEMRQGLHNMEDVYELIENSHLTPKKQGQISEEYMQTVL
Chain of Ferritin light chain (Equus caballus) (P02791 2-175 limits assumed): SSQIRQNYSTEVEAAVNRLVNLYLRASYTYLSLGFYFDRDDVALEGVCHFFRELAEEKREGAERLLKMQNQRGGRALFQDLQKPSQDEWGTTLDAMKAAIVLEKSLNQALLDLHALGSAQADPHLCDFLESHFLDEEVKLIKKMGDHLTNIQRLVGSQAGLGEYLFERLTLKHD
Chain of M-phase phosphoprotein 8 (Homo sapiens) (Q99549 whole entry, looked up): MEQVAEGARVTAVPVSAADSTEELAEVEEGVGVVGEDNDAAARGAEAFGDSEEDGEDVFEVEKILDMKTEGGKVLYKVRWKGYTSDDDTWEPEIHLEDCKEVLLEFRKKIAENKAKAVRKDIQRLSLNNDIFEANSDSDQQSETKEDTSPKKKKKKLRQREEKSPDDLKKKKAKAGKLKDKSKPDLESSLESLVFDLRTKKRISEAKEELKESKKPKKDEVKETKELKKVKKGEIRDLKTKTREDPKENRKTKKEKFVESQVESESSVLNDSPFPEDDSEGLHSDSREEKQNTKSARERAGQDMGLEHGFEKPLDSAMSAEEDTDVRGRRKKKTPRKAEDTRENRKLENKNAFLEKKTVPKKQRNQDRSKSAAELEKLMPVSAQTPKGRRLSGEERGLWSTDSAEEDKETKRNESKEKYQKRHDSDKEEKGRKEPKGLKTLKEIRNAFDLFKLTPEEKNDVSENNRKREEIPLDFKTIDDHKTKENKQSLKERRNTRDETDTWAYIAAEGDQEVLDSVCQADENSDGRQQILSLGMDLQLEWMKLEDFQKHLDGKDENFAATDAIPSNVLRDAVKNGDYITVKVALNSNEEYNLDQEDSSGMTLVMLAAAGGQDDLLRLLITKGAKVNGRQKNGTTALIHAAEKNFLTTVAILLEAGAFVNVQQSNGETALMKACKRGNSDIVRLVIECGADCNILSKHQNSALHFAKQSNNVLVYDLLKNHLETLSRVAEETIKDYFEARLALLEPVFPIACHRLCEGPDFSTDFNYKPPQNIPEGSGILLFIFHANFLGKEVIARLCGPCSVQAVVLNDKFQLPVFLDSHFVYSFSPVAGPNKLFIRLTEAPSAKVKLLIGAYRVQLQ
Chain of Transient receptor potential cation channel subfamily V member 1 (Homo sapiens) (Q8NER1 whole entry, looked up): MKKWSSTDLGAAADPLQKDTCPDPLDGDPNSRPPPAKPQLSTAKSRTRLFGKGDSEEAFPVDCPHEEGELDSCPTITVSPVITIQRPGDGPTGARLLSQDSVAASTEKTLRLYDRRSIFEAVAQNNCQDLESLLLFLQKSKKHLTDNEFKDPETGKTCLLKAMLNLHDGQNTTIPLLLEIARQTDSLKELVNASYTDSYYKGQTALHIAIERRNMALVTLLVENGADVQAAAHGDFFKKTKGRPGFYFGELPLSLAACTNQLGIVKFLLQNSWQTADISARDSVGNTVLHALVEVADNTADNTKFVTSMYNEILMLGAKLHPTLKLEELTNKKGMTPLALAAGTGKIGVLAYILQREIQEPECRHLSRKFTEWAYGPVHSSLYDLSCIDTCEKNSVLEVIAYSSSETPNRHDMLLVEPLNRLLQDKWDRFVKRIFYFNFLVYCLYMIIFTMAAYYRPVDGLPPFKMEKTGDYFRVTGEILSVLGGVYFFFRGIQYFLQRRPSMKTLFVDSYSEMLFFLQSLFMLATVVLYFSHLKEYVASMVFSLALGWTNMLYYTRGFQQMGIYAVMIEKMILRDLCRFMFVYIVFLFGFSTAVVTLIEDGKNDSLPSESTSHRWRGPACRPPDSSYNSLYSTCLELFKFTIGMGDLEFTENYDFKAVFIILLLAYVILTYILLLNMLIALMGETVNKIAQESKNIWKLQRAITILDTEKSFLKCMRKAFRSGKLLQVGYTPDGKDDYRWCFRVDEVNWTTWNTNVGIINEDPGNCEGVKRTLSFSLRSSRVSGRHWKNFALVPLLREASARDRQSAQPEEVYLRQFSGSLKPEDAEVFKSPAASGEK
Chain of DNA repair nuclease/redox regulator APEX1 (Homo sapiens) (P27695 whole entry, looked up): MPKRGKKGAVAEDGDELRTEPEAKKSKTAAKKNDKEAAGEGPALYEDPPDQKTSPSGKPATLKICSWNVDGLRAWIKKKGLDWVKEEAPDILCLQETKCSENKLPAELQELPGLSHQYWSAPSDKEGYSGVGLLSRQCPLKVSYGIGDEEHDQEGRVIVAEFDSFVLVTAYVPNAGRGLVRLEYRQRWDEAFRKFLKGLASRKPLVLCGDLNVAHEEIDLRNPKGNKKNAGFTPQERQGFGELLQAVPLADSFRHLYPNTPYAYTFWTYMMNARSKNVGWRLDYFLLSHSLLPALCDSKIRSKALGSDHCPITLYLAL

COc1cc(=O)n(C)c2c(OCC(O)C(C)(C)O)cccc12 (stereo unspecified)
inactive: outcome [1] | Potency [2] | Potency [3] | outcome [4] | Potency [5] | Potency [6] | Potency [7] | Potency [8] | outcome [9] | outcome [10] | Potency [11] | Potency [12] | Potency [13] | outcome [14] | outcome [15] | activation [16] 0.812% | outcome [17] | outcome [18] | Potency [19]

NC(=NCCC[C@H](N)C(=O)O)NO
inactive: outcome [1] | Potency [2] | Potency [3] | outcome [4] | Potency [5] | Potency [6] | Potency [7] | Potency [8] | outcome [9] | outcome [10] | Potency [11] | Potency [12] | Potency [13] | outcome [14] | outcome [15] | activation [16] 0.812% | outcome [17] | outcome [18] | Potency [19]

NCC1OC(O[C@@H]2[C@H](O)[C@@H](OC3C(O)C(N)CC(N)C3OC3OC(CO)C(O)C(O)C3N)O[C@@H]2CO)C(N)C(O)C1O (stereo partly specified)
inactive: outcome [1] | activity change, negative = inhibition [20] 1.08% | Potency [2] | Potency [3] | outcome [4] | Potency [5] | Potency [6] | Potency [7] | Potency [8] | outcome [9] | outcome [10] | Potency [11] | Potency [12] | Potency [13] | outcome [14] | outcome [15] | activation [16] 1.44% | outcome [17] | outcome [18] | Potency [19]
-5.44%: max response [20, 21]
-4.61%: max response [20, 22]

COc1c2c(nc3ccccc13)OC(C(C)(O)CO)C2 (stereo unspecified)
-18%: max response [20, 21]
inactive: outcome [1] | activity change, negative = inhibition [20] 1.22% | Potency [2] | Potency [3] | outcome [4] | Potency [5] | Potency [6] | Potency [7] | Potency [8] | outcome [9] | outcome [10] | Potency [11] | Potency [12] | Potency [13] | outcome [14] | outcome [15] | activation [16] 0.812% | outcome [17] | outcome [18] | Potency [19]
-12.2%: max response [20, 22]

CN1C(=O)CCC1c1cccnc1 (stereo unspecified)
-1.85%: max response [20, 21]
10.6%: max response [20, 22]
inactive: outcome [1] | activity change, negative = inhibition [20] 10.8% | Potency [2] | Potency [3] | outcome [4] | Potency [6] | Potency [7] | Potency [8] | outcome [9] | outcome [10] | Potency [12] | Potency [13] | outcome [14] | outcome [15] | activation [16] 1.19% | outcome [17] | outcome [18]
